Laboratory results reported in paper PMC7862700, “An all-to-all approach to the identification of sequence-specific readers for epigenetic DNA modifications on cytosine”.

Legend:
Experiment in all cases: DAPPL (digital affinity profiling via proximity ligation, sequencing); 10 mM Tris-HCl pH 7.5, 50 mM NaCl, 1 mM DTT, 4% glycerol, room temperature, 30 min; GST-TFs on glutathione beads, 16-mer random dsDNA library, 0.1% formaldehyde crosslink after washing; high values mean tight binding
Details in all cases: protein: recombinant; tags: N-terminal GST; dsDNA, one strand shown
[1] = biological target: T1, FLI1 (Homo sapiens, UniProt Q01543 1-452)
T1 sequence: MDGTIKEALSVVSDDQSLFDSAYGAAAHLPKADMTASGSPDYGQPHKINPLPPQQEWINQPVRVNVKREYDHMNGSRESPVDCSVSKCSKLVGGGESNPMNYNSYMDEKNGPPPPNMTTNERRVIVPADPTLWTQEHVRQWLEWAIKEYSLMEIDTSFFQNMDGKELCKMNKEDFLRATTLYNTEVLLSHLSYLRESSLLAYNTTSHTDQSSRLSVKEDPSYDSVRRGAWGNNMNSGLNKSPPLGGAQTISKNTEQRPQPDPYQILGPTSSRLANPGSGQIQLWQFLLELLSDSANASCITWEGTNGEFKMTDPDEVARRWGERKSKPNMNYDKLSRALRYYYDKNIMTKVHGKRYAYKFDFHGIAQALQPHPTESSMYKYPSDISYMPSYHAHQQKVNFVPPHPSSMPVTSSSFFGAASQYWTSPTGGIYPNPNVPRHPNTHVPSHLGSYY
Method in brief: (§1)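 Pools were built from human transcription factors expressed in yeast as GST fusions, captured on glutathione beads and DNA-barcoded, along with a tag-only sample. Incubation with 200 nmole of a 16-mer random double-stranded DNA library lasted 30 min at room temperature in Tris/NaCl/DTT/glycerol buffer, and was followed by washing, 0.1% formaldehyde crosslinking, proximity ligation, PCR amplification and Illumina NextSeq500 sequencing. Binding signal is the quotient of each hexamer's read frequency for a factor and its frequency for the tag-only sample.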

[2] = biological target: T2, ELK1 (Homo sapiens, UniProt P19419 1-428)
T2 sequence: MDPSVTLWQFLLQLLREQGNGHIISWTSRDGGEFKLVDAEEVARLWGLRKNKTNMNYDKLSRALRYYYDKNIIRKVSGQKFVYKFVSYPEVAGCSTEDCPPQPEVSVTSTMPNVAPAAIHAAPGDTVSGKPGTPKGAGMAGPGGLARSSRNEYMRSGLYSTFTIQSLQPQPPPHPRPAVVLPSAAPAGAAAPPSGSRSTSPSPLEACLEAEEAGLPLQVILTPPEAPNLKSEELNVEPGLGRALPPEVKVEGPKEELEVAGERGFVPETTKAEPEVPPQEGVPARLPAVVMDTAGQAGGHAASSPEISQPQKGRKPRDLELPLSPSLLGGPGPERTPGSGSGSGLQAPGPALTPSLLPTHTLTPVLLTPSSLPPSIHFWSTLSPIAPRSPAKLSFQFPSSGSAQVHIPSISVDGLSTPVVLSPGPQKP
Method in brief: as §1

[3] = biological target: T3, GABPA (Homo sapiens, UniProt Q06546 1-454)
T3 sequence: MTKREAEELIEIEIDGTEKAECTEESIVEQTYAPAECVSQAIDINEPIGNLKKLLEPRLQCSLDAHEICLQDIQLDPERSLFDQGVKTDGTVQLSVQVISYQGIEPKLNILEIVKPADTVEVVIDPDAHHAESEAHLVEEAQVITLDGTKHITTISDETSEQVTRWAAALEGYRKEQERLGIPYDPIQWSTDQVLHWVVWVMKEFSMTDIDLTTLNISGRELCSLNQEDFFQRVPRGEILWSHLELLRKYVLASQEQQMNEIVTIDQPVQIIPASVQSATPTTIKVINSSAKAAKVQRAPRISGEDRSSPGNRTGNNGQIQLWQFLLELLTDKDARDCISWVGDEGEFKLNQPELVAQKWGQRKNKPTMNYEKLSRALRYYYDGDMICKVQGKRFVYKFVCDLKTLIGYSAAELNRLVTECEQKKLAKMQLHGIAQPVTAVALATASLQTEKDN
Method in brief: as §1

[4] = biological target: T4, ERG (Homo sapiens, UniProt P11308 1-479)
T4 sequence: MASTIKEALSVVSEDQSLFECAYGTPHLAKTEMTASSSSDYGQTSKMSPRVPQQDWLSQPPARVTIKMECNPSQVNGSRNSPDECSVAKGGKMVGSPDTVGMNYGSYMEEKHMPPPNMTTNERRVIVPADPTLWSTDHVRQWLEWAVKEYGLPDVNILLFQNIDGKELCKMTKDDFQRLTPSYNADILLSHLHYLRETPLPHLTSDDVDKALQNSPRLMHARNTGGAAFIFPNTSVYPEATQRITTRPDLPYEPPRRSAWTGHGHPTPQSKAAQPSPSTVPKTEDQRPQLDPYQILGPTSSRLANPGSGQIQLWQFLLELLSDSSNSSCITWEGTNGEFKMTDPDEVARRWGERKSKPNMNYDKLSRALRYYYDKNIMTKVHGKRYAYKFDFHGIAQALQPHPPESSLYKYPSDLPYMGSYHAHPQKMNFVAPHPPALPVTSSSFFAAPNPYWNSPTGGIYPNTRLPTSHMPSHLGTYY
Method in brief: as §1

[5] = biological target: ELF1 (Homo sapiens, UniProt P32519 1-619)
Method in brief: as §1

[6] = biological target: T5, EHF (Homo sapiens, UniProt Q9NZC4 1-300)
T5 sequence: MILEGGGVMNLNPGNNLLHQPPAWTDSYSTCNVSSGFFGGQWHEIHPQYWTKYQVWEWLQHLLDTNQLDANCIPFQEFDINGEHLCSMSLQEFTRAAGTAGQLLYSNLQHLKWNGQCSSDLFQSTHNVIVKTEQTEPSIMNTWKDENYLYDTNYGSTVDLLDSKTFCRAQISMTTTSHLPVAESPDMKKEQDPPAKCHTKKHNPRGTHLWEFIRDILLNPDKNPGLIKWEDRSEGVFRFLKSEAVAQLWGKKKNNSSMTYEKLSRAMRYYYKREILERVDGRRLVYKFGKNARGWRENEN
Method in brief: as §1

[7] = biological target: SPI1 (Homo sapiens, UniProt P17947 1-270)
Method in brief: as §1

[8] = biological target: SPIB (Homo sapiens, UniProt Q01892 1-262)
Method in brief: as §1

[9] = biological target: T6, ELK3 (Homo sapiens, UniProt P41970 1-407)
T6 sequence: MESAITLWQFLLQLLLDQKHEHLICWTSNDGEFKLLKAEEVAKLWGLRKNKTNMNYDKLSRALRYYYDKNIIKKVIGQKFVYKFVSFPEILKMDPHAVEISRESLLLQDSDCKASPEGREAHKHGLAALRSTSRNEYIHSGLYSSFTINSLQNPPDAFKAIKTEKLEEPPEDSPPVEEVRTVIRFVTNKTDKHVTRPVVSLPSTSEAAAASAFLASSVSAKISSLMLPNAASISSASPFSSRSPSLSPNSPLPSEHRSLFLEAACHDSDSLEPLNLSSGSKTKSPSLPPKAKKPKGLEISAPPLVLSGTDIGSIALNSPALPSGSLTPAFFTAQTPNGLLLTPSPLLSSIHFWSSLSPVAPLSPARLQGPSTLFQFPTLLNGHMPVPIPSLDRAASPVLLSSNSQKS
Method in brief: as §1

[10] = biological target: ETV5 (Homo sapiens, UniProt P41161 1-510)
Method in brief: as §1

Chain of SPIB (Q01892 whole entry): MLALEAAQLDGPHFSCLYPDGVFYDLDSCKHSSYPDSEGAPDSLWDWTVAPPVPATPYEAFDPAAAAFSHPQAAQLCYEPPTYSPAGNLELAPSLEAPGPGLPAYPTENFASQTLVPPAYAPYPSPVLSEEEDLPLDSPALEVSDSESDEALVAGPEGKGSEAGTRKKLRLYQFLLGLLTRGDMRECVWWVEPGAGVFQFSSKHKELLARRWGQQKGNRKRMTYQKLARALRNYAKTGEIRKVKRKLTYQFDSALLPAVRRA
Chain of ETV5 (P41161 whole entry): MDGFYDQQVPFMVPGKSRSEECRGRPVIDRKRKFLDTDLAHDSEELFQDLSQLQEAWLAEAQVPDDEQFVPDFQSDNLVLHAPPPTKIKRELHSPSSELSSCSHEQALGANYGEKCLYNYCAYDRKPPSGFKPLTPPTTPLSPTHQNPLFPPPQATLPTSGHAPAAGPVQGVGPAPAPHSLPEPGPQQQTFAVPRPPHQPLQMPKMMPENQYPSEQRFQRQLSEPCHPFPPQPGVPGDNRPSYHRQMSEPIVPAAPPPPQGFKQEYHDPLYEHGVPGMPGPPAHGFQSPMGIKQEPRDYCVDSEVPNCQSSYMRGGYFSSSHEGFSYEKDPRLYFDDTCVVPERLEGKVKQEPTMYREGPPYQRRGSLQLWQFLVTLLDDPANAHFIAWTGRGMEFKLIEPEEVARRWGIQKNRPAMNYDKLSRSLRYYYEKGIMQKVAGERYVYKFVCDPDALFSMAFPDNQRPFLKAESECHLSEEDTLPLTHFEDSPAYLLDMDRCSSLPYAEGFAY
Chain of ELF1 (P32519 whole entry): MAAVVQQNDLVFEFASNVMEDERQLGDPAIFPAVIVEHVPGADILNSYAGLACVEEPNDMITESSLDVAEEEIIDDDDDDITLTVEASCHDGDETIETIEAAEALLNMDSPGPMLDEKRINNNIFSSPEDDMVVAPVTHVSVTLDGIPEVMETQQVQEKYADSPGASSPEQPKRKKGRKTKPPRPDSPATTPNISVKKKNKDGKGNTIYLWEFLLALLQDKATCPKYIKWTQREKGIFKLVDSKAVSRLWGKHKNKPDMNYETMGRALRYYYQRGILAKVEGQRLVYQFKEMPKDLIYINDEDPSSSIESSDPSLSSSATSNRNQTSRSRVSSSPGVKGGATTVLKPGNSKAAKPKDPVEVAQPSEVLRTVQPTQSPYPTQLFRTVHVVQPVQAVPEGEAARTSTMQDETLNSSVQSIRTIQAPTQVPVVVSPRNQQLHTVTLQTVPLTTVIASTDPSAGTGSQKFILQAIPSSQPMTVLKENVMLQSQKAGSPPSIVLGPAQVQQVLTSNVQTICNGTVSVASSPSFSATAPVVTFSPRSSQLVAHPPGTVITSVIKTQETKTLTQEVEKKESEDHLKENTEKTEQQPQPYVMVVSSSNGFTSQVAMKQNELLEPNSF

Question: For ACGACC, which binding signal [1] is on record?
Answer: 1.18 fold enrichment (6-mer frequency, TF over GST control)

Question: What about the binding signal [2] of the same sequence?
Answer: 1.21 fold enrichment (6-mer frequency, TF over GST control)

Question: What about the binding signal [3] of the same sequence?
Answer: 1.11 fold enrichment (6-mer frequency, TF over GST control)

Question: And the binding signal [4]?
Answer: 1.1 fold enrichment (6-mer frequency, TF over GST control)

Question: What about the binding signal [5] of the same sequence?
Answer: 1.21 fold enrichment (6-mer frequency, TF over GST control)

Question: What about the binding signal [6] of the same sequence?
Answer: 1.1 fold enrichment (6-mer frequency, TF over GST control)

Question: And the binding signal [7]?
Answer: 1.03 fold enrichment (6-mer frequency, TF over GST control)

Question: What about the binding signal [8] of the same sequence?
Answer: 1.07 fold enrichment (6-mer frequency, TF over GST control)

Question: What about the binding signal [9] of the same sequence?
Answer: 1.31 fold enrichment (6-mer frequency, TF over GST control)

Question: And the binding signal [10]?
Answer: 1.17 fold enrichment (6-mer frequency, TF over GST control)
